From PubChem BioAssay come the findings set out here.

Activity calls are given as the source filed them.

Experiment [1] relates to Plasmodium falciparum Sir2 (PF13_0152, Sir2A). Put plainly: Plasmodium falciparum Sir2A binding compounds – biochemical, small-molecule microarray, 635 nm fluorescence, primary screen (AID 1098).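 Note: score merges spot fluorescence intensity with its signal-to-noise ratio.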 Conditions: fluorescence 635 nm, higher = more signal.
Experiment [2] can be described thus: probe aDKK1 binding to arrayed compounds – biochemical, biotinylated probe, 635/667 nm fluorescence, primary screen (AID 1099).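 Note: score merges 667nm spot fluorescence with signal to noise across triplicate slides.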 Conditions: small-molecule microarray, higher = more signal.
The nature of experiment [3]: probe aCHRDL2 binding to arrayed compounds – biochemical, biotinylated probe, 635/667 nm fluorescence, primary screen (AID 1100). Conditions: small-molecule microarray, higher = more signal.
A short description of experiment [4]: change in splice reporter luminescence, either direction, cell-based, HEK293, spliceosome inhibition project, primary screen (AID 1101).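 Note: HEK293 cells carrying a splicing-competent luciferase reporter gene; test concentration not given here.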 Conditions: HEK293 splicing luciferase reporter, 24 h, higher = more signal, called active from +8 up or from −8 down.
For experiment [5], the target named is Fibroblast growth factor 10 (Homo sapiens) (UniProt O15520). Put plainly: compounds binding fibroblast growth factor 10 – biochemical, small-molecule microarray, 635 nm fluorescence, primary screen (AID 1102). Conditions: FGF10 binding, fluorescence 635 nm, higher = more signal.
Chain of Fibroblast growth factor 10 (Homo sapiens) (O15520 whole entry, looked up): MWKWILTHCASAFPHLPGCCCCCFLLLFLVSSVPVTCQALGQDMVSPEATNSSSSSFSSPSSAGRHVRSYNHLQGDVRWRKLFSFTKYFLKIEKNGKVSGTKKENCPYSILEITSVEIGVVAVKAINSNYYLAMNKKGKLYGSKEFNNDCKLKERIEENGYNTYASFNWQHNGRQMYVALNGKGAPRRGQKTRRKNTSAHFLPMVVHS
Experiment [6] concerns glycogen synthase kinase-3 (GSK3A per assay name; protocol says GSK3B). Put plainly: compounds binding glycogen synthase kinase-3 – biochemical, small-molecule microarray, 635 nm fluorescence, GSK3A, primary screen (AID 1103). Note: the record names both GSK3A and GSK3B. As to conditions: fluorescence 635 nm, higher = more signal.
The target in experiment [7] is Epidermal growth factor receptor (Homo sapiens) (UniProt P00533). Put plainly: compounds binding epidermal growth factor receptor – biochemical, small-molecule microarray, 635 nm fluorescence, primary screen (AID 1104).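 Note: score merges 667 nm emission intensity with spot signal to noise over triplicate slides.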 Conditions: EGFR binding, higher = more signal.
Chain of Epidermal growth factor receptor (Homo sapiens) (P00533 whole entry, looked up): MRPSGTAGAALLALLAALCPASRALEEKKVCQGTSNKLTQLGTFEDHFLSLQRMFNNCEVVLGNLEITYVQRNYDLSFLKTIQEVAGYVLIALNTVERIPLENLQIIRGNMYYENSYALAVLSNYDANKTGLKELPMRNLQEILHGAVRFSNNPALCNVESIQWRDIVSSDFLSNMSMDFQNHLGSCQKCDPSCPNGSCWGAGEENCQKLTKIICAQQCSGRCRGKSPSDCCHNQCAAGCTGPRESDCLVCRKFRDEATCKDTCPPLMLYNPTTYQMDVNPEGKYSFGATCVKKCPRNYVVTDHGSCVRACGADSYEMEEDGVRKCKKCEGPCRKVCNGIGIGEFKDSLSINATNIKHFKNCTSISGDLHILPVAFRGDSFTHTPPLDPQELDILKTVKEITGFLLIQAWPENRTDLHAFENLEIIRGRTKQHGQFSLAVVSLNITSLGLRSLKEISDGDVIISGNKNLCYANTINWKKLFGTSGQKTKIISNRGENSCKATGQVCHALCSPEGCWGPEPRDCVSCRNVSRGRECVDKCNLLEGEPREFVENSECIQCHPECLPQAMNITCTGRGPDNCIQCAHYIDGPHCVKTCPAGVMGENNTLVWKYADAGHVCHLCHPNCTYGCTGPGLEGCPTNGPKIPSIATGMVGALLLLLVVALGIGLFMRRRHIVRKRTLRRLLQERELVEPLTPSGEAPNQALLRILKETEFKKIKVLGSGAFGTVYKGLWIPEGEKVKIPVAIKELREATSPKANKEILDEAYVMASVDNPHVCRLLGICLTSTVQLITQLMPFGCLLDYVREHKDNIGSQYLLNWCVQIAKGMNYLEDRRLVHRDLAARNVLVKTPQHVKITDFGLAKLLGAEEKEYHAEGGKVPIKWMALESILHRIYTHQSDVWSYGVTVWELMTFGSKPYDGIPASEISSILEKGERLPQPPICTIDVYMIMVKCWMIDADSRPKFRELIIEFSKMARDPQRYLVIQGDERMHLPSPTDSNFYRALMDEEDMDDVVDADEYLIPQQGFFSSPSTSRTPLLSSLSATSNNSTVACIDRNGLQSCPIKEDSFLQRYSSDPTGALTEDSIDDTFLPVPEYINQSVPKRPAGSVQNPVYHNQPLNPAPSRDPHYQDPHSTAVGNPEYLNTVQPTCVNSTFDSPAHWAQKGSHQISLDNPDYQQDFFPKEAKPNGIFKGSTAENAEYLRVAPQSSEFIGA
The target in experiment [8] is Follistatin-related protein 3 (Homo sapiens) (UniProt O95633). Put plainly: compounds binding follistatin-related protein 3 – biochemical, small-molecule microarray, 635 nm fluorescence, primary screen (AID 1105).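 Note: score merges emission near 667 nm and signal to noise per printed spot across three slides.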 As to conditions: FSTL3 binding, higher = more signal.
Chain of Follistatin-related protein 3 (Homo sapiens) (O95633 whole entry, looked up): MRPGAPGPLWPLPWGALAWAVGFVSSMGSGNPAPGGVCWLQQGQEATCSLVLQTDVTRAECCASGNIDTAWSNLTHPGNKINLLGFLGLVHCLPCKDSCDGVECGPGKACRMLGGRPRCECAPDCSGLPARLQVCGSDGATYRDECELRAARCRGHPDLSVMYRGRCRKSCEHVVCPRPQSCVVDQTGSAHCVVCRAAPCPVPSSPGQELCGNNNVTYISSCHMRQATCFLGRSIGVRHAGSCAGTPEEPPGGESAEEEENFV
Experiment [9] deals with Dickkopf-related protein 1 (Homo sapiens) (UniProt O94907). Put plainly: small molecules binding DKK1 protein – biochemical, small-molecule microarray, 635 nm fluorescence scan, primary screen (AID 1106).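 Note: score merges emission near 667 nm with signal to noise over three replicate slides.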 Conditions: higher = more signal.
Chain of Dickkopf-related protein 1 (Homo sapiens) (O94907 whole entry, looked up): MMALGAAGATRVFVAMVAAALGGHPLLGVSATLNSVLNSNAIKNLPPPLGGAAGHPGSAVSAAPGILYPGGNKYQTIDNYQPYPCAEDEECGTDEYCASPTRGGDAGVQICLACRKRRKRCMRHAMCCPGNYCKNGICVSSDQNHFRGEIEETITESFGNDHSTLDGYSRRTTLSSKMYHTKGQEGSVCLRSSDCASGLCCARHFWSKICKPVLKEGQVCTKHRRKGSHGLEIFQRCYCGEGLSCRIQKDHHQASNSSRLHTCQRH
Experiment [10] relates to Inhibin beta A chain (activin A). Put plainly: small molecules binding activin A – biochemical, small-molecule microarray, 635 nm fluorescence scan, primary screen (AID 1107).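 Note: mouse activin A protein probed at 4.33 µg/mL on printed slides; score merges bound-protein fluorescence near 667 nm with spot signal-to-noise.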 Conditions: INHBA, higher = more signal.
Experiment [11] has as its system Human papillomavirus type 1a protein E7 (residues 44-93). Put plainly: small molecules binding HPV E7 44-93 – biochemical, small-molecule microarray, residues 44-93, 635 nm fluorescence, primary screen (AID 1108).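 Note: E7 fragment applied at 1 µg/mL in TBST for 1 h at 4 C; score combines spot fluorescence with its signal to noise ratio.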 As to conditions: fluorescence 635 nm, higher = more signal.
Experiment [12] in a line: hepatitis C replication reporter changes, two-sided – Huh7 cells, luciferase reporter, HCV replication inhibitor project, primary screen (AID 1109).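 Note: huh7 hepatoma cells harbouring a luciferase neomycin HCV replicon reporter; luciferase luminescence as measure of HCV replicon replication; test concentration not given here.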 Conditions: Huh7 HCV replicon luciferase reporter, 48 h; higher = more signal. Background: In a reporter assay the amount or activity of a reporter protein is the signal.
Experiment [13] addresses Left-right determination factor 2 (Homo sapiens) (UniProt O00292). Put plainly: small molecules binding LEFTY2 protein – biochemical, small-molecule microarray, 635 nm fluorescence scan, primary screen (AID 1110). Conditions: higher = more signal.
The target in experiment [14] is Calmodulin-1 (Homo sapiens) (UniProt P0DP23). Put plainly: small molecules binding calmodulin-1 with EGTA – biochemical, small-molecule microarray, Cy5-labelled CALM1, profiling panel (AID 1111).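 Note: labelled calmodulin applied in Tris saline Tween buffer holding calcium plus EGTA and DTT.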 As to conditions: Cy5-CALM1 binding fluorescence, higher = more signal.
Experiment [15] shares this target. Put plainly: small molecules binding Ca-loaded calmodulin-1 – biochemical, small-molecule microarray, Cy5-labelled CALM1, plus calcium, artefact control for SMM control-protein annotation, profiling panel (AID 1112).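 Note: score merges spot fluorescence with signal to noise from triplicate slides.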 As to conditions: Cy5-CALM1 binding fluorescence, higher = more signal.
A short description of experiment [16]: probe aWnt5a binding to arrayed compounds – biochemical, biotinylated probe, 635/667 nm fluorescence, primary screen (AID 1113).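 Note: score merges 667 nm fluorescence intensity with signal-to-noise per printed feature.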 Conditions: small-molecule microarray, higher = more signal.
Experiment [17] can be described thus: probe aShh binding to arrayed compounds – biochemical, biotinylated probe, 635/667 nm fluorescence, primary screen (AID 1114).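 Note: probe is biotin-labelled aShh protein from a stem cell growth factor screen; measures binding of labelled protein to compounds printed on the slide; score merges feature fluorescence at 667 nm with signal-to-noise.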 As to conditions: small-molecule microarray, higher = more signal.
Experiment [18] is described as follows: probe aNog binding to arrayed compounds – biochemical, biotinylated probe, 635/667 nm fluorescence, primary screen (AID 1115).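 Note: probe is biotinylated aNog protein used at 0.15 µg/mL for 1 h at 4 C; z-score combines 667 nm fluorescence of each spot with its signal to noise.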 As to conditions: small-molecule microarray, higher = more signal.
Experiment [19] concerns the target Torsin-1A-interacting protein 1 (Homo sapiens) (UniProt Q5JTV8). Put plainly: compound microarray binding of lysate hLAP1 – cell lysate, small-molecule microarray, COS7 lysate, 635/667 nm fluorescence, primary screen (AID 1116). As to conditions: 635 nm fluorescence, higher = more signal.
In experiment [20] the target is Alpha-bungarotoxin (Bungarus multicinctus) (UniProt P60615). Put plainly: compounds binding labelled alpha-BTX control protein – biochemical, small-molecule microarray, Alexa647 label, 635/667 nm fluorescence, artefact control for SMM control protein annotation, profiling panel (AID 1117). As to conditions: alpha-BTX-A647 binding fluorescence, higher = more signal.
Chain of Alpha-bungarotoxin (Bungarus multicinctus) (P60615 whole entry, looked up): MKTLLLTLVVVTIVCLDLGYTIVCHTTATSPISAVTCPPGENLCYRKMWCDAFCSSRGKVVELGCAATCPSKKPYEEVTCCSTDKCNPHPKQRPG

Chain of Torsin-1A-interacting protein 1 (Homo sapiens) (Q5JTV8 whole entry, looked up): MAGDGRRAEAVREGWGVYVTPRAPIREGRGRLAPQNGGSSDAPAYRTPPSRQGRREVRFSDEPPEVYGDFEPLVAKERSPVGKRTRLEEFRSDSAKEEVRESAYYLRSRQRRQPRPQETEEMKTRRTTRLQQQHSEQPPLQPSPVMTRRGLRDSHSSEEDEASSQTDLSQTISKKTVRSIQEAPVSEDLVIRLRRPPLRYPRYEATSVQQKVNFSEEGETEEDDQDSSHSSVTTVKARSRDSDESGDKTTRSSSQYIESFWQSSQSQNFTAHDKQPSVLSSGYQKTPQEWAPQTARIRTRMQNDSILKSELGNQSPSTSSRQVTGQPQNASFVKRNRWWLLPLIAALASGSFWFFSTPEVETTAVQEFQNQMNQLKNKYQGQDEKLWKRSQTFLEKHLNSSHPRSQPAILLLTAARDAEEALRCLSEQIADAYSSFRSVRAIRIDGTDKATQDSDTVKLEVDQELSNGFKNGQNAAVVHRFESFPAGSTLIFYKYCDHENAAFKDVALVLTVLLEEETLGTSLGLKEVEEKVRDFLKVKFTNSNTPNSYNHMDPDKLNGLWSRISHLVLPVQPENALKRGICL
Chain of Left-right determination factor 2 (Homo sapiens) (O00292 whole entry, looked up): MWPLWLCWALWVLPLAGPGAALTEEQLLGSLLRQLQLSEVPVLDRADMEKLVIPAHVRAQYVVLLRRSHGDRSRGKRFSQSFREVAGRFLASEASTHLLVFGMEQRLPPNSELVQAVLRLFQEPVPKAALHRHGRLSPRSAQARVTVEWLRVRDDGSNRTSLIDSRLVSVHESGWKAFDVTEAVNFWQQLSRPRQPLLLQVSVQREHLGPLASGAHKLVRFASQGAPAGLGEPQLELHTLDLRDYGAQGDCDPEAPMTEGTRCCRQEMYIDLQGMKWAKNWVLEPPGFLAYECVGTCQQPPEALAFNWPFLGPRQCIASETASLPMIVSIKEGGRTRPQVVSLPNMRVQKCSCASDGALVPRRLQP

Consider `CCC[C@@H]1C[C@@]1(CCC)[C@@H](NC(=O)OCc1ccccc1)c1ccc(-c2ccccc2)cc1`, for which the composite z-score in experiment [1] was -1.27; in experiment [2], -0.163; in [3], 0.565; in experiment [5] it was -0.933; in experiment [6] it was -1.74; in [7] it was -1.1. Further, the composite z-score in experiment [8] is -0.644; in experiment [9], -0.496; in experiment [10] it was 1.47; in experiment [11], -0.44; in [13], -0.484; in experiment [14] it was 0.233. Moreover, the composite z-score was 1.1 in experiment [15]; -0.0026 in experiment [16]; 1.42 in experiment [17]; -0.304 in [18]; -0.143 in experiment [19]; -0.899 in experiment [20]. The z-score in experiment [4] is -3.43 (inactive); in [12], -1.5.

Consider `CCCNC(=O)[C@@H]1c2ccccc2C(=O)N(C(C)C)[C@H]1c1ccc(CO)cc1`, for which the composite z-score in experiment [1] was 0.32; in experiment [2], 0.02; in experiment [3], 0.933; in experiment [5], -0.342; in [6] it was -0.307; in experiment [7], -0.87. In addition, the composite z-score was -0.961 in experiment [8]; -0.375 in [9]; 0.534 in experiment [10]; 0.123 in [11]; -0.378 in [13]; -0.193 in [14]. Besides, the composite z-score in [15] is 0.0439; in [16], -0.104; in experiment [17], 0.0062; in experiment [18], -0.287; in experiment [19], 0.625; in experiment [20], -0.182. Also, the z-score in experiment [4] was 0.844 (inactive); in experiment [12] it was -0.362.

As to `CCCC[C@@H]1C[C@H]1[C@@H](NC(=O)c1cccs1)c1ccc(C(F)(F)F)cc1`, the composite z-score in experiment [1] was 0.0819; in experiment [2], 0.0202; in [3], 0.549; in experiment [5], -0.609; in experiment [6], -0.776; in experiment [7], -0.507. Moreover, the composite z-score in [8] was -0.152; in experiment [9], -0.0222; in experiment [10] it was 1.09; in experiment [11], -0.47; in experiment [13] it was -0.45; in [14], -0.501. The composite z-score in experiment [15] is -1.05; in experiment [16] it was -0.0334; in [17], 0.214; in experiment [18] it was 0.277; in experiment [19], -0.515; in experiment [20], 0.237. Also, the z-score in [4] was 0.101 (inactive); in experiment [12], -0.152.

For `CN1C(=O)C2C=CC(C(O)c3ccc(F)cc3)N(Nc3ccccc3)C2C1=O` (stereo not given), the composite z-score in experiment [1] was 1.4; in experiment [2], 0.4; in experiment [3] it was 0.902; in [5], 0.0186; in [6], -0.433; in [7] it was -0.165. Also, the composite z-score in experiment [8] is 0.578; in [9], -0.463; in experiment [10], 0.623; in experiment [11] it was 0.793; in experiment [13] it was 0.0204; in [14], 0.746. Moreover, the composite z-score is 0.693 in experiment [15]; -0.0165 in experiment [16]; -0.412 in [17]; -0.305 in experiment [18]; 0.635 in [19]; 1.62 in experiment [20]. Moreover, the z-score in experiment [4] is 0.909 (inactive); in experiment [12] it was -0.216.

On to `C=C(/C(=C/C[C@H](OC(C)=O)c1cccc(OCCO)c1)c1cnc2ccccc2c1)C(C)C`, for which the composite z-score in experiment [1] was -0.96; in [2], -0.104; in experiment [3], -0.105; in experiment [5], 0.904; in experiment [6] it was 0.324; in experiment [7], 0.705. Moreover, the composite z-score was 1.49 in experiment [8]; 0.783 in experiment [9]; 1.98 in experiment [10]; 1.05 in experiment [11]; 0.524 in experiment [13]; -0.309 in [14]. Also, the composite z-score in experiment [15] is -0.502; in experiment [16], -0.118; in experiment [17], -0.264; in experiment [18], 0.0811; in [19], 0.235; in [20], 1.19. In addition, the z-score in experiment [4] was -0.236 (inactive); in experiment [12] it was -2.31.

Consider `Cc1cc(C)c(C(O)C2C=CC3C(=O)N(c4ccccc4)C(=O)C3N2Nc2ccc(C(C)C)cc2)c(C)c1` (stereo not given), for which the composite z-score in experiment [1] was 0.68; in experiment [2], 1.19; in experiment [3], 1.08; in experiment [5], 0.978; in experiment [6], 1.25; in experiment [7], -0.0206. In addition, the composite z-score in experiment [8] was 0.818; in experiment [9], -0.0403; in [10] it was 0.202; in experiment [11] it was -0.9; in [13], 0.229; in experiment [14], 2.15. For the same compound, the composite z-score in experiment [15] came out at 1.37; in experiment [16], 0.0792; in experiment [17] it was 0.664; in experiment [18], 1.21; in [19], 1.27; in experiment [20], 2.85. For the same compound, the z-score is -0.00156 (inactive) in experiment [4] and 0.437 in experiment [12].
